40 compounds from PubChem BioAssay (Tox21) can be followed below.

Results filed as inconclusive are left out. A number with no mark means an inactive call. Calls come from the whole dose curve; as a rule, active = well fitted inhibition curve with a large enough effect in the signal ratio in the repeat runs (not every such curve was filed as active); inconclusive = weak or mixed curves, or effect the other way; inactive = no such curve, though single readings can be large or run the other way; the % refers to the signal ratio.
% is set by controls: 0 for no effect and ±100 for the full control effect.

Chain of Bile acid receptor (Homo sapiens) (Q96RI1 whole entry, looked up): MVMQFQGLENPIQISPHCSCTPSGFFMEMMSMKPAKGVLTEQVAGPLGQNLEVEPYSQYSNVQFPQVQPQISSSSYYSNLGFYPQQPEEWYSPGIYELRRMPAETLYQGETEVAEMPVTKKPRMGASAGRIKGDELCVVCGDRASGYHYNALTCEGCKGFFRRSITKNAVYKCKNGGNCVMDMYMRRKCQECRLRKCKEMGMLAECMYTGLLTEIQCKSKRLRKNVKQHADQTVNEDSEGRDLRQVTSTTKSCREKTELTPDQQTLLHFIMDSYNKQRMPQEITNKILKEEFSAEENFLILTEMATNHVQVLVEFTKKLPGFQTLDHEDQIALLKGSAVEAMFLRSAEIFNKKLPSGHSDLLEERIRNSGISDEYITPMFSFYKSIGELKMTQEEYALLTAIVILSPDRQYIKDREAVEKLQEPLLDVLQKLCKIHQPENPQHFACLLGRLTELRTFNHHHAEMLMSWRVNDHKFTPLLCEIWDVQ

The target in this assay is Bile acid receptor (Homo sapiens) (UniProt Q96RI1). The experiment in a line: qHTS assay to identify small molecule antagonists of the farnesoid-X-receptor (FXR) signaling pathway (AID 743217). Particulars: HEK293T FXR-UAS-bla, beta-lactamase ratio, CDCA-stimulated, 16 h; series mostly up to 62.6 µM; activity change, negative = inhibition: at the top concentration. From the text:
U.S. Tox21 Program National Center for Advancing Translational Sciences [NCATS] NIH Chemical Genomics Center [NCGC] U.S. Environmental Protection Agency [EPA] National Institutes of Environmental Health Sciences [NIEHS] National Toxicology Program [NTP] U.S. Food and Drug Administration [FDA] Tox21 Assay Overview: The farnesoid-X-receptor (FXR), a nuclear hormone receptor, is highly expressed in liver, intestine, kidney and adrenal cortex. Natural ligands of FXR are the bile acids (Cholic acid, Chenodeoxy cholic acid etc). FXR is an important regulator of diverse metabolic pathways, including the bile acid homeostasis, lipid and glucose metabolisms. FXR regulates the expression of target genes by binding either as a monomer or as a heterodimer with the retinoid X receptor (RXR). Numerous studies have reported that FXR exerts protective function during cholestasis, diabetes, liver regeneration, and cancer. To identify compounds that inhibit FXR signaling, GeneBLAzer FXR-UAS-bla HEK 293T cell line (Invitrogen, Carlsbad, CA) containing a beta-lactamase reporter gene under the control of a UAS response element was used to screen the Tox21 10K compound library.
Tox21 Assay Protocol Summary: FXR-bla cells were dispensed at 5000 cells/5uL/well in 1536-well black wall/clear bottom plates using a Multidrop Combi (Thermo Fisher Scientific, Waltham, MA) dispenser. After the assay plates were incubated at 37C and 5% CO2 for 5 h, 23 nL of compounds dissolved in DMSO, positive controls or DMSO only was transferred to the assay plate by a Pintool station (Kalypsys, San Diego, CA), followed by addition of 1 uL Chenodeoxycholic acid (50 uM, final concentration in the wells). The assay plates were incubated at 37C for 16 h. After 1 uL of LiveBLAzerTM B/G FRET substrate was added using a Bioraptr Flying Reagent Dispenser (FRD) workstation (Beckman Coulter, Indianapolis, IN), the plates were incubated at room temperature for 2 h, and fluorescence intensity was measured by an Envision plate reader (PerkinElmer, Shelton, CT).
For orientation: qHTS replaces the single test concentration by a dilution series.
For `CNS(=O)(=O)Cc1ccc2[nH]cc(CCN(C)C)c2c1`, the “activity change, negative = inhibition” value is -0.534%. Take `O=C(O)C(c1ccc(Cl)cc1)c1ccc(Cl)cc1`: the “activity change, negative = inhibition” value is 0.956%. Take `CCOC(=O)C1=NN(c2ccccc2)C(=O)C1`: the “activity change, negative = inhibition” value is 1.93%.

With `O=[N+]([O-])c1cc[n+]([O-])cc1`, the “activity change, negative = inhibition” value was -4.11%. Consider `O=C(NN1CCCC1)NS(=O)(=O)c1ccc(Cl)cc1`, for which the “activity change, negative = inhibition” value was 1.82%. Regarding `C=CC(C)(CCC=C(C)C)OC(=O)c1ccccc1` (stereo not given), the “activity change, negative = inhibition” value is -3.68%.

For `COc1cc(C(C)(C)C)c(O)c(C(C)(C)C)c1`, the “activity change, negative = inhibition” value is -5.79%. Regarding `CC(C)c1ccc2c(C(C)C)cc(C(C)C)c(S(=O)(=O)O)c2c1`, the “activity change, negative = inhibition” value is 9.09% [at 81.1 µM].

Turning to `O=CNc1ccccc1`, the “activity change, negative = inhibition” value was -4.24% [at 81.1 µM]. Turning to `O=C(O)Cc1sc(-c2ccccc2)nc1-c1ccc(Cl)cc1`, the “activity change, negative = inhibition” value is 2.07%. For `Cc1ccc(C)o1`, the “activity change, negative = inhibition” value is -2.06% [at 81.1 µM]. Turning to `CCCCCCCCC(CO)CCCCCC` (stereo not given), the “activity change, negative = inhibition” value was -10.2%. As for `CCCCCCc1ccc(N)cc1`, the “activity change, negative = inhibition” value was -15.5%.

`CC(=O)O[C@H]1C[C@@H]2CC[C@@H]3[C@H](CC[C@@]4(C)[C@H]3C[C@H]([N+]3(C)CCCCC3)[C@@H]4OC(C)=O)[C@@]2(C)C[C@@H]1N1CCCCC1`: the “activity change, negative = inhibition” value is -4.01%.

On to `CC(C(=O)O)c1ccc(C(=O)c2ccccc2)s1` (stereo not given), for which the “activity change, negative = inhibition” value was 0.825%.

For `CN1CCN(C2=Nc3ccccc3Sc3ccc(Cl)cc32)CC1`, the “activity change, negative = inhibition” value was 0.858%. The same measure for `N=C(N=C(N)N)N1CCOCC1`: 0.052%.

Consider `O=S(=O)(O)c1ccc(O)c2ncccc12`, for which the “activity change, negative = inhibition” value is -8.72%.

On to `CC(C)(C)c1cc(CCC(=O)OCC(COC(=O)CCc2cc(C(C)(C)C)c(O)c(C(C)(C)C)c2)(COC(=O)CCc2cc(C(C)(C)C)c(O)c(C(C)(C)C)c2)COC(=O)CCc2cc(C(C)(C)C)c(O)c(C(C)(C)C)c2)cc(C(C)(C)C)c1O`, for which the “activity change, negative = inhibition” value was 5.11% [at 29.1 µM]. The same measure for `CC(C)(C)C1CCCCC1O` (stereo not given): 0.804%; for `Cc1ccccn1`: -7.53%; for `CN1CCC(OC(c2ccccc2)c2ccccc2)CC1`: 0.565%.

In the case of `CC(C)CCCC(C)CCO` (stereo not given), the “activity change, negative = inhibition” value was -0.693%. In the case of `O=C1c2cccc(O)c2C(=O)c2c(O)cc(CO)cc21`, the “activity change, negative = inhibition” value is 4.4%. As to `CCC(=O)OC(C)(C)C1CC=C(C)CC1` (stereo not given), the “activity change, negative = inhibition” value was 1.21%. On to `N#CCc1cccc(C(F)(F)F)c1`, for which the “activity change, negative = inhibition” value is 3.07%. The same measure for `O=S1(=O)c2cccc3cccc(c23)N1CCCN1CCN(c2ccc(F)cc2)CC1`: -13.2%; for `CC1=CC(=O)/C(=C(/C)O)C(=O)O1`: 5.44%; for `C=CCCCCCC`: 2.12%. Regarding `OCC1CC2CC1C1CCC(CO)C21` (stereo not given), the “activity change, negative = inhibition” value was -7.45%.

Consider `C=CC(=O)OCCOC(=O)CCC(=O)O`, for which the “activity change, negative = inhibition” value was -2.36%. In the case of `CC1(C)CCC(C)(C)c2cc(NC(=O)c3ccc(C(=O)O)cc3)ccc21`, the “activity change, negative = inhibition” value is -1.69%. For `CN(C)CC[C@@H](c1ccc(Br)cc1)c1ccccn1`, the “activity change, negative = inhibition” value was -14.9%. The same measure for `Cc1cc(NC(=O)C(=O)O)cc(C)c1Oc1ccc(O)c2c1CCC2`: 10.2%. With `O=C(NS(=O)(=O)/C=C/c1cccs1)c1ccc(F)cc1Br`, the “activity change, negative = inhibition” value was 9.11%.

For `COCCCCCCCCOCCC[Si](C)(O[Si](C)(C)C)O[Si](C)(C)C`, the “activity change, negative = inhibition” value was 0.527%.

Regarding `CCCCCCCCCCCCCCCCCBr`, the “activity change, negative = inhibition” value was -10.4% [at 29.1 µM]. Consider `COC(=O)CSc1cc(N=c2sc(=O)n3n2CCCC3)c(F)cc1Cl`, for which the “activity change, negative = inhibition” value is -0.758%. Consider `C#CCOC(=O)[C@@H](C)Oc1ccc(Oc2ncc(Cl)cc2F)cc1`, for which the “activity change, negative = inhibition” value was -4.51%.

`O=C(O)[C@@H]1[C@H]2C[C@H]3c4[nH]c5ccccc5c4CCN3C[C@@H]2CC[C@@H]1O`: the “activity change, negative = inhibition” value was 3.39%.
